Screens as filed in PubChem.
PRC2 inh: blocks human EZH2/PRC2 H3K27 methylation | Q15910 | DELFIA TRF, 1 h | inhibition, % at 12.5 µM | 57,000 tested, 0.35% active | AID 651548;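 active means mean inhibition of replicates at least 50% and every single replicate also reaching 50%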;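 further: dimethyl H3K27 on biotinylated H3 21-44 peptide detected by antibody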
A number is an active result; 0 = inactive. The sample as a whole holds a higher share of hits than the screen did.

SMILES	PRC2 inh
C[C@H]1CN([C@@H](C)CO)C(=O)c2cc(C#CC3CCCCC3)cnc2O[C@H]1CN(C)CC1CC1	0
C[C@@H]1CN([C@@H](C)CO)C(=O)c2cccc(NC(=O)c3ccncc3)c2O[C@H]1CN(C)CC1CCCCC1	0
O=C(CSc1nc(-c2ccccc2)cc(=O)[nH]1)Nc1cccc(Cl)c1Cl	0
C/C=C1/[C@H](O[C@@H]2O[C@H](CO)[C@@H](O)[C@H](O)[C@H]2O)OC=C(C(=O)OC)[C@H]1CC(=O)OCCc1ccc(OC(=O)C[C@@H]2C(C(=O)OC)=CO[C@@H](O[C@@H]3O[C@H](CO)[C@@H](O)[C@H](O)[C@H]3O)/C2=C/C)cc1	60.8
COCC(=O)Nc1ccc2c(c1)C(=O)N(C)C[C@@H](OC)[C@H](C)CN(C)[C@H](C)CO2	0
CC(C)NC(=O)Nc1cccc2c1O[C@H](CN(C)Cc1ccncc1)[C@H](C)CN([C@H](C)CO)C2=O	0
CC(C)NC(=O)N[C@@H]1CC[C@H](CCNS(=O)(=O)Cc2ccccc2)O[C@@H]1CO	0
Cc1cc(C)nc(SCC(=O)c2ccc(Oc3ccccc3)cc2)n1	56.5
C[C@H]1CN([C@@H](C)CO)C(=O)Cc2cc(NC(=O)Cc3cn(C)c4ccccc34)ccc2O[C@H]1CN(C)C(=O)Nc1ccccc1	0
O=C(Nc1ccc(I)cc1C(=O)NCc1cccnc1)c1ccco1	0
CC(C)CC#Cc1ccc2c(c1)O[C@@H](CN(C)Cc1ccccc1)[C@@H](C)CN([C@H](C)CO)S2(=O)=O	0
CCC(=O)N1C[C@@H](C)[C@@H](OC)CN(C)C(=O)c2ccc(NC(=O)c3cc(C)on3)cc2OC[C@@H]1C	0
COc1cc(OC)c2c(c1O)OC(c1ccccc1)CC2=O (stereo not drawn)	72
O=c1cc(O)cc(/C=C/c2ccc(O)c(O)c2)o1	87
C[C@@H]1CN([C@@H](C)CO)C(=O)c2cccc(NC(=O)c3ccncc3)c2O[C@H]1CN(C)C	0
Nc1c(S(=O)(=O)O)cc(Nc2ccc(Cl)cc2)c2c1C(=O)c1ccccc1C2=O	68
O=c1c(O[C@@H]2O[C@H](CO)[C@@H](O)[C@H](O)[C@H]2O)c(-c2ccc(O)c(O)c2)oc2cc(O)cc(O)c12	58
C[C@H](NC(=O)C[C@@H]1CC[C@H](NC(=O)C2CCOCC2)[C@H](CO)O1)c1ccccc1	0
C[C@H]1CN([C@@H](C)CO)S(=O)(=O)c2ccc(C3=CCCC3)cc2O[C@@H]1CN(C)C(=O)CC1CC1	0
CC(C)CC#Cc1ccc2c(c1)O[C@H](CN(C)Cc1ccc(C(=O)O)cc1)[C@@H](C)CN([C@H](C)CO)S2(=O)=O	70.4
COC(=O)c1ccccc1NC(=O)c1ccc(NC(=O)C(C)Oc2ccccc2)cc1 (stereo not drawn)	0
O=C(NO)c1cccc(C(=O)N/N=C/c2ccccc2C(=O)O)c1	0
O=C(CSc1n[nH]c(-c2ccc(Cl)cc2Cl)n1)Nc1cccc(C(F)(F)F)c1	0
COc1cc2c(=O)c(-c3ccc(O)cc3)coc2cc1O[C@@H]1O[C@@H](C)[C@H](O)[C@@H](O)[C@H]1O	0
COc1ccc(-c2nc(C#N)c(NCCN3CCOCC3)o2)cc1	0
SMILES	PRC2 inh
O=C(O)CCCC[C@@H]1SC[C@@H]2NC(=O)N[C@@H]21	99
COc1cccc(C#Cc2cnc3c(c2)C(=O)N([C@@H](C)CO)C[C@H](C)[C@H](CN(C)C(=O)C2CCC2)O3)c1	0
O=C(NO)c1cccc(C(=O)N/N=C/c2ccc(F)cc2)c1	0
O=S(=O)(Nc1ncccn1)c1ccc(NC(=S)Nc2ccc3c(c2)CCC3)cc1	0
CCOc1cccc(NC(=O)C2CC(=O)N(/N=C(\C)c3ccc(Br)s3)C(=N)S2)c1 (stereo not drawn)	92
C[C@H](CO)N1C[C@H](C)[C@H](CN(C)Cc2ccccc2)Oc2c(NS(C)(=O)=O)cccc2C1=O	0
C[C@H]1CN([C@@H](C)CO)C(=O)c2cc(-c3ccccc3)cnc2O[C@@H]1CN(C)Cc1ccc(C(=O)O)cc1	0
Cc1ccc(C(=O)COc2cccc(NC(=O)c3ccc(Br)cc3)c2)cc1C	0
C[C@H](CO)N1C[C@H](C)[C@@H](CN(C)Cc2ccc(C(F)(F)F)cc2)OCc2cn(nn2)CCCC1=O	0
CCC1(C)Cc2ccccc2-c2nc3[nH]nc(SCC(=O)Nc4ccc(OC)c(Cl)c4)n3c(=O)c21 (stereo not drawn)	60.1
O=C(CNS(=O)(=O)c1ccc(Br)cc1)Nc1cccc2ccccc12	0
Oc1ccc(/C=C/c2cc(O)cc(O)c2)cc1	0
COc1cc(O)c2c(=O)c(OC)c(-c3cc(O)c(OC)c(OC)c3)oc2c1	0
CC1(CCOC2OC(CO)C(O)C(O)C2O)CCC2C(=CCC3C(C)(C(=O)O)CCCC23C)C1 (stereo not drawn)	0
CC1(C)CC[C@]2(C(=O)O)CC[C@]3(C)C(=CCC4[C@@]5(C)CC[C@H](O[C@@H]6OC[C@H](O)[C@H](O)[C@H]6O)[C@@](C)(CO)C5CC[C@]43C)C2C1 (stereo partly drawn)	0
COc1ccc(-c2nc(SCC(=O)Nc3ccc(Cl)cc3)[nH]c(=O)c2C#N)cc1	0
COc1ccc(NC(=O)Nc2ccc3c(c2)[C@H]2C[C@@H](CC(=O)NCc4ccccn4)O[C@@H](CO)[C@H]2O3)cc1	0
O=C(O)CCCCCCC(=O)N/N=C/CCC1CCCCC1	0
COCCNC(=O)C[C@H]1C[C@@H]2c3cc(NC(=O)Nc4ccccc4F)ccc3O[C@@H]2[C@@H](CO)O1	0
